Screening data deposited in PubChem BioAssay by National Center for Advancing Translational Sciences (NCATS).
SARS PLP yeast: inhibitors of SARS-CoV papain-like protease in yeast; Potency, µM (top dose mostly 32.9 µM), without a hit: at the highest dose activity, positive = growth rescue, most hits filed as activators; actives 0.19% (n = 330,000); S. cerevisiae expressing SARS-CoV PLpro, growth rescue; calls by dose curve; further: potency means the concentration at half of the fitted maximal effect; 0% is about no effect; nearly all actives have a fitted effect of over 55% in size
Pf growth 48h: inhibits P. falciparum growth in the first generation, 48 h; Potency, µM (doses to about 28.7 µM), inactives show at the top dose activity change, negative = inhibition, usual class: inhibitors; actives 5.9% (n = 310,000); P. falciparum luciferase growth in erythrocytes, 48 h; further: potency means the concentration at half of the fitted maximal effect; on the % scale 0 is the no-effect control and ±100 the full control effect
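Read-out is firefly luciferase luminescence from an integrated reporter in P. falciparum, so falling signal marks reduced parasite growth. Infected erythrocytes were at 2% hematocrit and 0.1% parasitemia (final) in Albumax-supplemented RPMI 1640.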
NS1 inh: inhibitors of influenza NS1 protein function; Potency, µM (series often up to 46.1 µM), for the others: at the highest dose activity, positive = more growth; actives 0.4% (n = 270,000); calls by dose curve; further: potency means the concentration at half of the fitted maximal effect; actives are rising curves; nearly all actives have a fitted effect of over 50% in size
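Recovery from NS1-induced slow growth read by OD600 in budding yeast switched to galactose assay medium (pH 6.0, -URA) at 1:100 dilution. Compound 23 nl per well; the matching strain lacking NS1 serves as control.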
CHX counter: affects cycloheximide protein synthesis inhibition readout, counter-screen | cell reporter, cycloheximide protein synthesis inhibition counterscreen | max response, % | actives 12% (n = 300,000); in the data active means max response mostly above about 13%, no sharp cut-off; inactive means mostly below about 14%; further: read at 38.3 µM for the half of the compounds with a filed dose; 0% is about no effect
Pf growth 96h: P. falciparum growth inhibition at 96 hour, primary screen for plastid delayed-death inhibitors; P. falciparum luciferase reporter growth, 96 h; Potency, µM (doses to about 28.7 µM), without a hit: at the highest dose activity change, negative = inhibition, actives largely listed as inhibitors; actives 6.9% (n = 320,000); AID 504834; further: potency means the concentration at half of the fitted maximal effect; on the % scale 0 is the no-effect control and ±100 the full control effect
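Cell-based qHTS: luciferase-tagged P. falciparum in erythrocytes (2% hematocrit, 0.05% parasitemia final) incubated with compounds for 96 hours, 37 C, 5% CO2; luciferase detection reagent then added and luminescence measured.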
Shiga inhibitor: Shiga toxin inhibition; actives 9.2% (n = 290,000); Vero cells, Shiga toxin protein synthesis inhibition reporter; inhibition, % at 38.7 µM; in the data active means inhibition mostly above about 28%, no sharp cut-off; inactive means mostly below about 43%; further: 0% is about no effect
The depositor's hits bear a star; ? = inconclusive; · = no result shown. Most compounds without a hit are left out; they make up all but 21% or so of the library. Unless noted, the call rests on the fitted dose curve; in most records, active means well fitted inhibition curve with a large enough effect; inconclusive means small, poorly fitted or top-dose-only effect, or another doubt; inactive means no such curve, though single readings can be large or run the other way.

SMILES	SARS PLP yeast	Pf growth 48h	NS1 inh	CHX counter	Pf growth 96h	Shiga inhibitor
O=C(/C=C/c1c(F)cccc1Cl)Nc1ccc(S(=O)(=O)Nc2ncccn2)cc1	-6%	-5%	0%	1	13µM*	-9
NC(=O)Nc1ccccc1C(=O)N1CCC(O)(c2ccc(Cl)cc2)CC1	1%	14%	5%	-4	-29%	-7
O=C(Nc1ccc(N2CCOCC2)c(F)c1)c1cccs1	-8%	71%	-2%	44*	130%	53*
CCCS(=O)(=O)N1CCc2ccc(NC(=O)c3ccccc3Cl)cc2C1	-1%	15%	-6%	10	22%	·
O=C(NN=C1c2ccccc2-c2ccccc21)c1ccccn1	-3%	38%	-22%	1	29%	61
Cc1cc(=O)oc2c(C)c(OCC(=O)c3ccccc3)ccc12	-3%	36%	22%	-4	8%	-4
Cc1ccc2cc3cc(C(=O)NC4CC4)oc3nc2c1	-4%	-5%	-5%	26*	?	30
NC(CC(=O)O)c1ccc(Br)cc1 (stereo not drawn)	-4%	3%	9%	-4	9.3µM*	-9
S=C(NCc1ccco1)Nc1ccc(Cl)c(Cl)c1	-39%	21%	-198%	31*	51%	60
O=C(Nc1cccnc1N1CCOCC1)c1cc2ccccc2oc1=O	-2%	-5%	-12%	26*	-16%	47*
CCN1CCN(C(=O)c2ccc(Cl)c(S(=O)(=O)N3CCOCC3)c2)CC1	4%	·	8%	0	?	-9
Cc1ccc2c(c1)CCCN2C(=O)c1ccc2c(c1)OCO2	-7%	?	-37%	-3	·	-1
CC(C)C(=O)N1CCN(c2nc(-c3ccc(Cl)cc3)cs2)CC1	0%	6%	-1%	-2	40%	32
CN(C)C(=O)c1ccc(NC(=O)COc2cccc3c2OC(C)(C)C3)cc1	-2%	?	·	·	4%	·
COCCn1c(-c2cccc(Br)c2)nc2c(c(=O)c3ccccc3n2C)c1=O	0%	?	-1%	-1	?	-6
COc1ccccc1NC(=O)Nc1nc(-c2cccnc2)nc2ccccc12	·	·	-6%	·	·	·
Cc1cccc(C)c1NC(=O)CN(C)C(C)C(=O)Nc1ccccc1-c1ccccc1 (stereo not drawn)	-3%	?	·	-2	?	-19
CCCOc1ccccc1Cn1c(=O)oc2ccccc21	-3%	13%	-12%	7	?	·
Cc1csc2ncc(C(=O)Nc3cccc(C(F)(F)F)c3)c(=O)n12	-9%	43%	-20%	8	34%	-1
Cc1cc(CN(C)C(=O)C2CCC(=O)N(CCc3cccc(F)c3)C2)on1 (stereo not drawn)	-3%	5%	1%	1	?	2
CN(C)c1ccc(NC(=O)Oc2ccccc2)cc1	12%	·	-57%	29*	0.15µM*	60*
COc1ccc([N+](=O)[O-])cc1N(CC(=O)N1CCCCC1)S(C)(=O)=O	2%	8%	-2%	-2	?	18
Cc1ncsc1CCOC(=O)c1ccc(Cl)cc1	-2%	41%	-12%	35*	29%	69*
Cc1ccc(NC(=O)c2ccccc2N2C(=O)C3C4C=CC(C5CC45)C3C2=O)cc1C (stereo not drawn)	-1%	?	-10%	-1	9.3µM*	5
COc1cc2c3cc1Oc1cc(ccc1O)C[C@@H]1c4c(cc(OC)c(O)c4Oc4ccc(cc4)C[C@H]3N(C)CC2)CCN1C	-9%	2.1µM*	3%	-3	1.7µM*	-13
SMILES	SARS PLP yeast	Pf growth 48h	NS1 inh	CHX counter	Pf growth 96h	Shiga inhibitor
Cc1nc2ccccc2c(=O)n1/N=C/c1ccc(N(C)C)cc1	-4%	45%	-104%	26*	23%	27
COc1cc(/C=N/NC(=O)/C(=C\c2ccc([N+](=O)[O-])cc2)NC(=O)c2ccccc2)cc(OC)c1O	6%	·	26%	-1	·	-13
CCN(CC)S(=O)(=O)c1cc(NC(=O)C(C)N(C)CC(=O)Nc2c(C)cccc2C)ccc1C (stereo not drawn)	-7%	12µM*	-21%	-1	12µM*	-4
Cn1nc(C(F)(F)F)c2cc(C(=O)Nc3ccc(F)cc3)sc21	-2%	?	-6%	1	?	-1
O=C(CSc1nc(-c2ccccc2)cs1)N1CCc2ccccc21	4%	29%	5%	1	28%	-3
CC1CCc2sc(C(=O)N/N=C/c3ccc([N+](=O)[O-])cc3)cc2C1 (stereo not drawn)	-2%	-1%	-1%	1	13%	0
COc1cc(/C=N/c2oc(C)c(C)c2C#N)cc(Br)c1O	-1%	11%	3%	-3	-28%	-5
CC1CC(C)CN(C(=O)Cn2c(=O)oc3cc(S(=O)(=O)N4CCCC4)ccc32)C1 (stereo not drawn)	-3%	?	-1%	-3	12µM*	-5
CCC1(c2ccc(Cl)cc2)NC(=S)N(c2ccccc2)N1 (stereo not drawn)	-8%	46%	9%	14*	11%	37
Cc1cccc(C)c1NC(=O)CN(C)CC(=O)Nc1ccccc1Oc1ccccc1	1%	?	·	12	12µM*	-17
CC(C)(C)NC(=O)C(c1ccc(F)cc1)N(Cc1ccccc1Cl)C(=O)c1ccn[nH]1 (stereo not drawn)	1%	?	·	-1	?	-4
CCCCSCc1[nH]c(=O)[nH]c1C(=O)CCCCC(=O)OCC	-1%	-15%	2%	1	-23%	-5
Cc1cc(OCc2cc(C(=O)N(C)CCc3cnn(C)c3)no2)cc(C)c1Cl	-5%	35%	-28%	39*	-7%	70*
CC(C)CN(C(=O)CN1C(=O)NC(c2ccccc2)(c2ccccc2)C1=O)C1CCS(=O)(=O)C1 (stereo not drawn)	12%	?	·	·	?	·
COc1ccc(/C=C2\Oc3ccccc3C2=O)cc1	-9%	·	·	·	·	·
O=C(O)/C(=C\c1ccc(Cl)c([N+](=O)[O-])c1)c1ccc(S(=O)(=O)N2CCCC2)s1	-2%	5%	·	·	-16%	·
COc1ccccc1NC(=O)Nc1nnc(CC(=O)Nc2cccc(C)c2)s1	-1%	63%	1%	-3	?	0
Cc1nn(-c2cccc(Cl)c2)c(Cl)c1/C=N/NC(=O)c1cccs1	9%	10µM*	2%	29*	?	58*
CCOc1ccc2[nH]c3c(NCCOC)ncnc3c2c1	1%	5%	5%	29*	?	67*
Cc1cc(=O)cc(C)n1-c1ccc(F)cc1F	1%	12%	·	10	6%	-6
Cc1cc(C)n(-c2nnc(NC(C)(C)C)nn2)n1	-8%	209%	-3%	26*	181%	54*
O=C(NNC(=O)C1CCC1)c1cccc(Cl)c1	0%	2%	·	·	-13%	·
Cc1nc2ccccc2c(=O)n1/N=C/c1ccccc1F	4%	·	-9%	52*	9.3µM*	105*
COC(=O)C(Cc1ccccc1)NC(=O)C(N)CC(=O)O (stereo not drawn)	·	0%	·	·	0%	·
Cc1cc(NC(=O)C2CC2)ncc1NC(=O)c1ccccn1	-1%	33%	-8%	40*	24%	71*
